Results with a measured potency or affinity are listed apart.
target: Broad substrate specificity ATP-binding cassette transporter ABCG2 (Homo sapiens) (UniProt Q9UNQ0); assay: ABCG2 efflux pump inhibitors, dose response, Ig-MXP3 cells, flow cytometry (AID 1690); conditions: JC-1 efflux; series mostly up to 33.3 µM; inhibition: at the top concentration
Sequence (Q9UNQ0 whole entry, looked up): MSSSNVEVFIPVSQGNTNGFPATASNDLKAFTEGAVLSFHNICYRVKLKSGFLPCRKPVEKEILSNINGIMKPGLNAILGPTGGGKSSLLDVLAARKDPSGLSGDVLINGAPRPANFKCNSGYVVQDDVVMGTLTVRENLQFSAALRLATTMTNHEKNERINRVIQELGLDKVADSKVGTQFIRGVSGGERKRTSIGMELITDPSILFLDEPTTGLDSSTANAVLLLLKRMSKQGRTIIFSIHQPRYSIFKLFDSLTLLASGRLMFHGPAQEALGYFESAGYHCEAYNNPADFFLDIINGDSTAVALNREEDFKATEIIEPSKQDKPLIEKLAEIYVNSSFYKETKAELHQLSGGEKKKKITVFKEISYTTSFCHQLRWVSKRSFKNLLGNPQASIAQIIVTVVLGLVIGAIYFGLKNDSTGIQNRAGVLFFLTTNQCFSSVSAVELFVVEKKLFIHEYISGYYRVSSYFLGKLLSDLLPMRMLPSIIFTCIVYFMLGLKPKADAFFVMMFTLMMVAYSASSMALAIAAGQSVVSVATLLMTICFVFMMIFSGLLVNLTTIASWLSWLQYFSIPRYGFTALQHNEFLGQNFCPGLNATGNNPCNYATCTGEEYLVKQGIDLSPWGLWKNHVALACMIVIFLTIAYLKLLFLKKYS

inhibition, inactive:
CCCCN1/C(=C/c2ccc3ccccc3[n+]2CC)Sc2ccccc21 100% [at 66.6 µM], COc1ccc(CCNC(=O)COC(=O)/C=C/c2ccc(OC)c(OC)c2)cc1 51.7%, CCN1/C(=C\C=C\c2oc3ccc4ccccc4c3[n+]2CC)Oc2ccc3ccccc3c21 46.5% [at 66.6 µM], COC(=O)c1cc(NC(=O)c2ccccc2)c(=O)oc1/C=C/Nc1ccc(Oc2ccccc2)cc1 -230% [at 66.6 µM], COc1ccccc1Nc1nc2nonc2nc1N1CCCCC1C (stereo unspecified) 9.37% [at 66.6 µM], N#CC(C#N)=C1C=C2C=C(N3CCCCCC3)CCC2CC1 (stereo unspecified) 100%, N#CC(C#N)=C1C=C2C=C(N3CCOCC3)CCC2CC1 (stereo unspecified) 57.5%, CN(C)c1ccc(/C=C2\SC(=S)N(Nc3ncc(C(F)(F)F)cc3Cl)C2=O)cc1 58.1%, CNc1nc2cc([N+](=O)[O-])c([N+](=O)[O-])cc2nc1NC 80.2% [at 11.1 µM], COc1ccc(/C=N/NC(=O)c2cccnc2)cc1CN1CCN(c2ccc(F)cc2)CC1 60%, CCOC(=O)c1sc2cc([N+](=O)[O-])cc(SCC(C)C)c2c1N -5.78% [at 66.6 µM], CCCCn1c(O)c(N=Nc2ccccn2)c2ccccc21 85.4% [at 66.6 µM], Cc1nc2cc(-c3cccc(F)c3)nn2c(N2CCN(C(=O)c3ccco3)CC2)c1C 74.5%, CC(=O)Nc1ccc(Nc2ccc(S(=O)(=O)C(F)(F)F)cc2[N+](=O)[O-])cc1 42.1%, CN1CCN(C2=CC3=CC(=C(C#N)C#N)CCC3CC2)CC1 (stereo unspecified) 30.5%, CCN(CC)C1=CC2=CC(=C(C#N)C#N)CCC2CC1 (stereo unspecified) 100% [at 66.6 µM]

Reference: PubChem BioAssay AID1690 (NMMLSC, 2009)
